The values below come from PubChem BioAssay (NCATS).

Values joined by “and” are separate entries in the source; they are usually repeats but may differ in a detail not shown here. Equal entries are not always repeated. Records with an inconclusive call do not appear. Active and inactive are the calls of the source. The call rests on the fitted dose curve; in most records, active means well fitted cell-killing curve with a large enough effect; inconclusive means small, poorly fitted or top-dose-only effect, or effect the other way; inactive means flat fitted curve, though single readings scatter.
On the % scale 0 is the no-effect control and ±100 the full control effect.

A short description of the assay: qHTS assay for cell viability of HEK293 cells (AID 743288). Further: nearly all actives have a fitted effect of over 50% in size. The settings on record: ATP luminescence (CellTiter-Glo), 18 h, active compounds read low. The procedure, abridged:
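HEK293 parental, 2,000 cells/well; ≥5 h pre-incubation 37 C; pintool compound addition; 18 h, 37 C; CellTiter-Glo 30 min RT; luminescence read.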
Consider `Oc1cccc(Cl)c1Cl`, for which the max response was -3.83% (inactive).
Take `CCC/C=N/O`: the max response is 1.47% (inactive).
With `Nc1cccc2ccccc12`, the max response was -0.157% (inactive).
The value for `Cc1cnc[nH]1` was -9.96% (inactive); that for `CN(C)N=O` was -0.309% (inactive); that for `COc1c(C(C)(C)C)cc([N+](=O)[O-])c(C)c1[N+](=O)[O-]` was -7.25% (inactive).
As to `C=C(Cl)CCl`, the max response was -2.76% (inactive).
With `ClCCOCOCCCl`, the max response was -1.26% (inactive).
Consider `CC12CC1(C)C(=O)N(c1cc(Cl)cc(Cl)c1)C2=O` (configuration not stated), for which the max response was 5.03% (inactive) and -17.6% (inactive).
Regarding `CC(C)(Cl)[N+](=O)[O-]`, the max response was 8.03% (inactive).
On to `Cl/C=C/Cl`, for which the max response is -15.8% (inactive).
As to `CCCCOCC1CO1` (configuration not stated), the max response was -19.5% (inactive).
Regarding `C1CC2OC2CC1C1CO1` (configuration not stated), the max response is -9.23% (inactive) and -6.84% (inactive).
For `Brc1cccc(-c2ccccc2)c1` the value was 8.7% (inactive).
With `Oc1c(Cl)cccc1Cl`, the max response was -3.49% (inactive).
Regarding `CCNCC`, the max response was 7.41% (inactive).
Take `Cl/C=C\Cl`: the max response was -1.83% (inactive).
For `c1ccc2c(c1)CCNC2` the value was 1.81% (inactive).
`O=[N+]([O-])c1ccc(Cl)c(Cl)c1Cl`: the max response is 8.59% (inactive).
With `N#CCCC#N`, the max response was -2.73% (inactive).
Take `Cc1ccccc1[N+](=O)[O-]`: the max response is 6.42% (inactive).
For `OCCBr` the value was 5.14% (inactive); for `N#CCCCCC#N`, -18.9% (inactive); for `CN=C=O`, 3.09% (inactive).
As to `c1ccc(C2CO2)cc1` (configuration not stated), the max response was -9.74% (inactive).
`OCC(Cl)CCl` (configuration not stated): the max response is -6.78% (inactive).
Regarding `COc1ccc(C=O)cc1`, the max response was -1.3% (inactive).
